Reference: PubChem BioAssay AID1159580 (chemical genetic matrix, 2015)
“And” between values parts separate entries of the source, which are not always exact repeats. Equal values may be shown once. About 2,000 (36%) of roughly 5,500 compounds were called active. Inconclusive results (about 18%) are left out. Cut-off read from the data, not from the text of the source: active = normalized growth mostly below about 0.91 (no sharp cut-off); inconclusive = no clear call, values can overlap the other calls; inactive = mostly above about 0.92. Some of the results follow.

Assay: chemical genetic growth profiling, strain panel (AID 1159580);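 note: tested at 20 µM; growth read once vehicle control cultures reached saturation at 30 °C; 1 = growth at the plate median or of vehicle wells; lower values mean less growth of the strain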
Settings: S. cerevisiae deletion strains, growth OD

Measured: normalized growth

CCC[C@@H]1C[C@@H](C(=O)N[C@H]([C@H]2O[C@H](SC)[C@H](O)[C@@H](O)[C@H]2O)[C@H](C)O)N(C)C1
inactive: locus YAL021C, strain ccr4, stronger effect = lower value 0.981 | locus YAL026C, strain drs2, stronger effect = lower value 0.99 | locus YAL030W, strain snc1, stronger effect = lower value 0.984 | locus YBL061C, strain skt5, stronger effect = lower value 0.981 | locus YBR009C, strain hhf1, stronger effect = lower value 1.01 | locus YBR021W, strain FUR4, stronger effect = lower value 1.01 | locus YBR023C, strain chs3, stronger effect = lower value 0.977 | locus YBR171W, strain sec66, stronger effect = lower value 0.962 | locus YBR229C, strain ROT2, stronger effect = lower value 0.991 | locus YBR231C, strain swc5, stronger effect = lower value 0.981 | locus YBR279W, strain paf1, stronger effect = lower value 0.985 | locus YCL011C, strain gbp2, stronger effect = lower value 0.997 | locus YCL016C, strain dcc1, stronger effect = lower value 1.03 | locus YCL029C, strain bik1, stronger effect = lower value 0.996 | locus YCL061C, strain MRC1, stronger effect = lower value 0.969 | locus YCL069W, strain vba3, stronger effect = lower value 0.971 | locus YCR088W, strain abp1, stronger effect = lower value 0.973 | locus YDL005C, strain med2, stronger effect = lower value 0.979 | locus YDL035C, strain GPR1, stronger effect = lower value 1.02 | locus YDL040C, strain nat1, stronger effect = lower value 0.975 | locus YDL074C, strain BRE1, stronger effect = lower value 1.03 | locus YDL101C, strain DUN1, stronger effect = lower value 0.983 | locus YDL134C, strain PPH21, stronger effect = lower value 1 | locus YDL185W, strain tfp1, stronger effect = lower value 0.979 | locus YDL192W, strain arf1, stronger effect = lower value 0.98 | locus YDR001C, strain nth1, stronger effect = lower value 0.958 | locus YDR069C, strain doa4, stronger effect = lower value 0.965 | locus YDR101C, strain arx1, stronger effect = lower value 1.01 | locus YDR137W, strain rgp1, stronger effect = lower value 0.983 | locus YDR150W, strain NUM1, stronger effect = lower value 1 | locus YDR159W, strain sac3, stronger effect = lower value 1.01 | locus YDR162C, strain NBP2, stronger effect = lower value 1.01 | locus YDR195W, strain ref2 0.922 | locus YDR297W, strain sur2, stronger effect = lower value 0.975 | locus YDR318W, strain mcm21, stronger effect = lower value 0.989 | locus YDR334W, strain swr1, stronger effect = lower value 0.929 | locus YDR335W, strain msn5, stronger effect = lower value 0.974 | locus YDR388W, stronger effect = lower value 0.992 | locus YDR392W, strain spt3, stronger effect = lower value 1.04 | locus YDR502C, strain sam2, stronger effect = lower value 0.991 | locus YEL003W, strain gim4, stronger effect = lower value 0.952 | locus YEL037C, strain rad23, stronger effect = lower value 0.983 | locus YEL061C, strain CIN8 (second series), stronger effect = lower value 0.962 | locus YEL061C, strain CIN8, stronger effect = lower value 1.01 | locus YER015W, strain faa2, stronger effect = lower value 1.01 | locus YER016W, strain bim1, stronger effect = lower value 0.987 | locus YER110C, stronger effect = lower value 0.983 | locus YER111C, strain swi4, stronger effect = lower value 0.98 | locus YER155C, strain BEM2 (second series), stronger effect = lower value 0.986 | locus YER155C, strain BEM2, stronger effect = lower value 0.975 | locus YER167W, strain BCK2, stronger effect = lower value 1.02 | locus YFR010W, strain ubp6, stronger effect = lower value 0.974 | locus YGL078C, strain dbp3, stronger effect = lower value 0.981 | locus YGL086W, strain mad1, stronger effect = lower value 1 | locus YGL167C, strain pmr1, stronger effect = lower value 0.959 | locus YGL173C, strain kem1, stronger effect = lower value 0.973 | locus YGL227W, strain vid30, stronger effect = lower value 0.978 | locus YGL240W, strain doc1, stronger effect = lower value 0.958 | locus YGL248W, strain PDE1, stronger effect = lower value 0.986 | locus YGL253W, strain hxk2, stronger effect = lower value 0.992 | locus YGR078C, strain PAC10, stronger effect = lower value 0.993 | locus YGR135W, strain pre9, stronger effect = lower value 0.955 | locus YGR252W, strain gcn5, stronger effect = lower value 0.943 | locus YHR013C, strain ard1, stronger effect = lower value 0.993 | locus YHR027C, strain rpn1, stronger effect = lower value 0.981 | locus YHR030C, strain SLT2, stronger effect = lower value 1.01 | locus YHR079C, strain IRE1 (second series), stronger effect = lower value 0.998 | locus YHR079C, strain IRE1, stronger effect = lower value 1.03 | locus YHR094C, strain hxt1, stronger effect = lower value 0.998 | locus YHR129C, strain ARP1, stronger effect = lower value 0.981 | locus YHR142W, strain chs7, stronger effect = lower value 0.995 | locus YHR200W, strain rpn10, stronger effect = lower value 0.993 | locus YIL066C, strain RNR3, stronger effect = lower value 0.991 | locus YIL073C, strain SPO22, stronger effect = lower value 1 | locus YIL125W, strain kgd1, stronger effect = lower value 0.985 | locus YIR030C, strain dcg1, stronger effect = lower value 0.99 | locus YJL092W, strain hpr5, stronger effect = lower value 0.977 | locus YJL095W, strain BCK1 (second series), stronger effect = lower value 0.978 | locus YJL095W, strain BCK1, stronger effect = lower value 0.98 and 1.02 | locus YJL115W, strain asf1, stronger effect = lower value 0.977 | locus YJL129C, strain trk1, stronger effect = lower value 0.984 | locus YJL134W, strain LCB3, stronger effect = lower value 0.998 | locus YJL154C, strain vps35, stronger effect = lower value 0.969 | locus YJL164C, strain tpk1, stronger effect = lower value 1.01 | locus YJL166W, strain qcr8, stronger effect = lower value 0.934 | locus YJL168C, strain set2, stronger effect = lower value 0.992 | locus YJL187C, strain SWE1 (second series), stronger effect = lower value 0.984 | locus YJR043C, strain POL32, stronger effect = lower value 1.01
